Laboratory results from ChEMBL document CHEMBL3988442, “University of Dundee, Small-Polar-MMV Screening Library” (2021).
In all, about 48,000 compounds went through this assay and about 13,000 (27%) showed an effect of 50% or more. The list shows a part of the results.

What follows are molecules tested on Wolbachia pipientis (assay: Anti-Wolbachia Cell-Based Screen). Conditions: 5 µM.
Assay type: functional
Set-up: scale not given: in the data most compounds retested in dose-response had high values

Compound	Percent Effect [%]
O=S1(=O)CCC(n2cc(C3=CCN(CCc4ccccc4)CC3)cn2)C1 (centres undefined)	-5.355
Cc1ccc(N2CC[C@@H]3CN(Cc4cccc(C)n4)C[C@@H]3C2)nn1.O=C(O)C(F)(F)F	-3.12
CN(C)C(=O)c1ccc(-c2cccc3c2CCNC3)cc1	85.47
CC(Cc1c(F)cccc1F)NC(=O)NCc1ncnn1C (centres undefined)	1.27
CN1CCCC(c2n[nH]c3ncccc23)C1 (centres undefined)	-5.321
Cc1nc(CC(=O)N(CCN2CCOCC2)Cc2ccco2)c(C)s1	5.284
O=C(NCc1ccccn1)[C@@]12CCO[C@@H]1CCN(C1CCCC1)C2.O=C(O)C(F)(F)F.O=C(O)C(F)(F)F	86.28
CN(C)c1ncc2c(n1)C1(CCN(Cc3ccccc3)C1)COC2.O=C(O)C(F)(F)F (centres undefined)	-5.323
COCCN1CCC12CCN(c1ncccn1)C2.O=C(O)C(F)(F)F (centres undefined)	-0.9151
CN(Cc1nc2ccsc2c(=O)[nH]1)C[C@@H]1CCCN2CCCC[C@H]12	9.481
CC(C)C(=O)N1CCCC2(CCCN2Cc2cccnc2)C1 (centres undefined)	-11.99
COc1cccc(C2=CCN(CCN3CCOC3=O)CC2)c1	5.556
O=C(Nc1ccccc1)[C@H]1CN2CC[C@H]1C[C@@H]2Cn1cc(CCO)nn1	-5.907
Cc1noc(C)c1CN1C(=O)[C@H]2CC[C@@H]1CN(Cc1ncc[nH]1)C2	-9.267
Cn1cnc(S(=O)(=O)N2CC3(CCN(Cc4ccncc4)C3)C2)c1.O=C(O)C(F)(F)F.O=C(O)C(F)(F)F.O=C(O)C(F)(F)F	100.9
Cc1noc(C)c1CN1C[C@H]2CN(Cc3cccc(F)c3)C[C@H]2C1.O=C(O)C(F)(F)F.O=C(O)C(F)(F)F	97.06
Cc1cccc(CO[C@@H]2CC[C@H]3[C@H]2OCCN3Cc2nccs2)n1.O=C(O)C(F)(F)F.O=C(O)C(F)(F)F	-8.72
CC(C)N1CCCC(Cc2nccnc2Cl)C1 (centres undefined)	102.4
Cc1c(C2SCC(=O)Nc3c2cnn3C(C)(C)C)cnn1C (centres undefined)	122.6
Cc1nc(CN2CCCC3(CCN(c4cccnc4)C3=O)C2)cs1.O=C(O)C(F)(F)F.O=C(O)C(F)(F)F (centres undefined)	-13.68
O=C(Cc1csc(-c2ccco2)n1)N1CCN(CCO)CC1	5.506
FC1(F)CCNCC12CCN(c1ncccn1)C2 (centres undefined)	-1.09
CC(C)N1CCCC(Cc2nccnc2Cl)CC1 (centres undefined)	83.32
CNC(=O)[C@H]1C[C@@H]2CN(C(=O)c3ccncc3F)C[C@@H]2N1C	2.311
